From PubChem
An excerpt weighted towards active compounds, which were near 19% of everything screened.
RORg inh = qHTS for inhibitors of ROR gamma transcriptional activity. hit rate 5.4% among 310,000. Drosophila S2 Gal4-RORgamma UAS-luciferase reporter, 20 h. AID 2551, 2010. Potency, µM (series often up to 53.6 µM), inactives show top-dose activity change, negative = inhibition, most hits filed as inhibitors; also: nearly all actives have a fitted effect of over 60% in size
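Schneider cells (Drosophila), stable Gal4 DBD–ROR gamma + UAS-luc; 1 hr cmpd preincubation; Cu2+ induction 700 uM final; 20 hr ambient; luminescence.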
DT40 TDP1 CPT = qHTS for Inhibitors of human tyrosyl-DNA phosphodiesterase 1 (TDP1): qHTS in cells in presence of CPT | Potency, µM (series often up to 46.2 µM), for inactives: at the highest dose activity change, negative = growth inhibition, actives largely listed as inhibitors | hit rate 12% among 420,000 | AID 686979, 2013 | chicken DT40 Tdp1-/-;hTDP1 cells + 20 nM CPT, ATP luminescence, 48 h; also: nearly all actives have a fitted effect of over 55% in size
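Chicken DT40 Tdp1-/- cells stably complemented with human TDP1 were seeded at 400 cells/well in medium containing 20 nM camptothecin, exposed to pin-transferred compounds, and grown at 37 °C for at least 48 hr. Viability was read as ATP luminescence.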
TDP1 block = qHTS Assay for Inhibitors of Tyrosyl-DNA Phosphodiesterase (TDP1); Tyrosyl-DNA phosphodiesterase 1 (Homo sapiens), Q9NUW8; recombinant TDP1, AlphaScreen DNA substrate cleavage; Potency, µM (doses to about 130 µM), for the others: top-dose activity change, negative = inhibition, actives largely listed as inhibitors; hit rate 0.28% among 350,000; AID 485290, 2010; also: nearly all actives have a fitted effect of over 40% in size
Target sequence (Q9NUW8 whole entry, looked up): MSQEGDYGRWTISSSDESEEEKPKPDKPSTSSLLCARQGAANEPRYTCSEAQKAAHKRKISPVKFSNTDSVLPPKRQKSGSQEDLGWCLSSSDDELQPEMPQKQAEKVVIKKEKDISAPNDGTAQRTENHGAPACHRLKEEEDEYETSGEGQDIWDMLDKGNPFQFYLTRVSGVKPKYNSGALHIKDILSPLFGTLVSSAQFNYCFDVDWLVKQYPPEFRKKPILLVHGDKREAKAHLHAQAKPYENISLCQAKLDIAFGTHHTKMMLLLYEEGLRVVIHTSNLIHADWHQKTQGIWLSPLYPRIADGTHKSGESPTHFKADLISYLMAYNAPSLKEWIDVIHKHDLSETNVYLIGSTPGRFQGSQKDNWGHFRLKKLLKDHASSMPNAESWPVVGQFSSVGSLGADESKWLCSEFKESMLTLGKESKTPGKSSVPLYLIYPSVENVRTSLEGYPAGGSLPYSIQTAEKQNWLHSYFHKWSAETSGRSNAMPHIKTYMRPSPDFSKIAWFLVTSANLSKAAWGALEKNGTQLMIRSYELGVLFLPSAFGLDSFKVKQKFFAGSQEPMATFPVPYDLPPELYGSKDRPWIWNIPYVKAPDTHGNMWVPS
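Enzyme-compound mixtures sat 15 min at room temperature, followed by a 5 min reaction with 15 nM final substrate and 10 min with AlphaScreen beads. Recombinant human Tdp1 was used at 1 nM final.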
VP16 counter = VP16 counterscreen qHTS for inhibitors of ROR gamma transcriptional activity; Potency, µM (top dose mostly 53.6 µM), for inactives: at the top dose activity, negative = inhibition, actives largely listed as inhibitors; hit rate 3.5% among 310,000; AID 2546, 2010; Drosophila S2 Gal4-VP16 UAS-luciferase, luminescence, 20 h;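 also: Gal4-VP16 expression switched on by copper sulfate through the metallothionein promoter; nearly all actives have a fitted effect of over 50% in size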
DT40 TDP1 no CPT = qHTS for Inhibitors of human tyrosyl-DNA phosphodiesterase 1 (TDP1): qHTS in cells in absence of CPT; DT40 Tdp1-/- hTDP1 cells, no CPT, ATP luminescence, 48 h; Potency, µM (doses to about 46.2 µM), for the others: at the top dose activity change, negative = growth inhibition, actives largely listed as inhibitors; hit rate 15% among 420,000; AID 686978, 2013; also: nearly all actives have a fitted effect of over 55% in size
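A cellular qHTS used chicken DT40 cells lacking endogenous Tdp1 but carrying stably transfected human TDP1. Compounds were applied without camptothecin, and cell growth kinetics were judged by ATP-dependent luminescence after ≥48 hr.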
An asterisk follows results filed as active; ? = inconclusive; nt = no result given; ! = not active in a repeat; [ ] = remark or other dose. Calls follow the shape of the dose curve; as a rule, active = well fitted curve in the direction sought with a large enough effect; inconclusive = small, poorly fitted or top-dose-only effect, or another doubt; inactive = no such curve, though single readings can be large; an effect the other way counts as inactive or inconclusive. % is scaled to controls: 0 for no effect and ±100 for the full control effect; potency is read from the fitted curve at half-maximal effect.

SMILES	RORg inh	DT40 TDP1 CPT	TDP1 block	VP16 counter	DT40 TDP1 no CPT
CCCc1cc(=O)n2[nH]cc(-c3ccc(Cl)cc3)c2n1	4.5µM*	5.8µM*	5%	3.2µM*	5.8µM*
O=C(NCC(c1ccco1)N1CCc2ccccc21)C(=O)Nc1ccccc1F (configuration not stated)	nt	?	nt	nt	18µM*
CCc1ccc2[nH]c(=O)c(CN(Cc3ccco3)S(=O)(=O)c3ccc4c(c3)OCCO4)cc2c1	-12%	?	1%	-8%	?
CCCCn1c(-c2ccccc2C)nc2cc3[nH]c(=O)c(C(C)C)nc3cc21	-11%	21µM*	nt	2%	?
O=C(N/N=C/c1ccccc1F)C(=O)N1CCCCCC1	-2%	37%	0%	-16%	8%
Cc1c(Cl)cccc1Nc1nn2c(=O)c3ccccc3nc2s1	nt	?	-9%	nt	?
O=C(Cc1ccccc1)NNC(=S)Nc1ccccc1	?	-10%	5%	-17%	?
Cc1ccc(S(=O)(=O)N2c3ccccc3CC2C)cc1 (configuration not stated)	-21%	?	0%	7%	?
Cn1c(CCCOc2ccc(Cl)cc2Cl)nnc1SCC(=O)Nc1cccc(F)c1	-30%	?	3%	?	?
C=C(C)CNC(=S)N/N=C(\C)c1ccc(OC)cc1	2.2µM*	3.7µM*	7%	5µM*	2.9µM*
CN(C(=O)C1CCCCN1S(=O)(=O)c1ccccc1)c1ccccc1 (configuration not stated)	nt	?	0%	nt	?
CC(C)(C)n1nnnc1C(c1cccnc1)N1CCN(c2ccccc2)CC1 (configuration not stated)	-35%	-11%	2%	10%	?
O=C(Nc1ccc(F)c(Cl)c1)c1cc(S(=O)(=O)N2CCCc3ccccc32)ccc1F	nt	13µM*	0%	nt	15µM*
CC(C)CCn1c(CN2CCN(C(=O)c3ccco3)CC2)nc2c1c(=O)n(C)c(=O)n2C	-4%	1%	4%	3%	?
COC(=O)[C@]1(CC(C)C)N[C@H](c2ccc(-c3cccc(Cl)c3)cc2)[C@@H]2C(=O)N(C)C(=O)[C@@H]21	nt	13µM*	-2%	nt	26µM*
CC(=O)Nc1c(-c2ccccc2)nc2cc(C)ccn12	1%	3%	nt	1%	2%
CCOc1ccc(NC(=O)c2cc3nc(-c4ccc(OC)cc4)cc(C(F)(F)F)n3n2)cc1	nt	7%	-1%	nt	-27%
CN(C(=O)CSc1cn(CC(=O)N2CCCCCC2)c2ccccc12)c1ccccc1	nt	?	-5%	nt	18µM*
CC1CCCN(Cc2c(O)ccc3c(=O)c(Oc4ccccc4Cl)c(C(F)(F)F)oc23)C1 (configuration not stated)	nt	2%	0%	nt	11%
O=S(=O)(NCCSc1nnnn1-c1ccccc1)c1ccc(F)cc1	nt	?	7%	nt	?
O=C(NCC(=O)N(Cc1ccco1)C(C(=O)NC1CCCCC1)c1cccnc1)c1ccco1 (configuration not stated)	18%	0%	4%	8%	11%
CC(=O)c1cn(CC(=O)Nc2ccccc2)c2ccccc12	32%	15µM*	0%	?	13µM*
COc1ccc(-c2c(-c3ccc(OCC(=O)NN)cc3O)n[nH]c2C(F)(F)F)cc1	6.3µM*	-2%	0%	4.5µM*	-18%
Cc1cc(C)cc(NC(=S)NC(=O)Cc2ccccc2)c1	nt	-15%	nt	nt	-25%
CCOC(=O)CSc1nc2ccccc2c(=O)n1-c1ccc(C)cn1	1%	-6%	12%	-20%	-8%
SMILES	RORg inh	DT40 TDP1 CPT	TDP1 block	VP16 counter	DT40 TDP1 no CPT
O=c1cc(-c2ccccc2)nc2n1Cc1ccccc1-2	-14%	-20%	2%	2%	?
COc1ccc(C2CC(=O)Nc3c2c(=O)[nH]c2nc4ccccc4n32)cc1OC (configuration not stated)	nt	-3%	1%	nt	5%
Cc1ccc(C)c(NC(=O)C2CCN(c3ncnc4c3nc3n4CCCCC3)CC2)c1	nt	-11%	4%	nt	2%
CC(=O)N1CCN(c2nnc(-c3ccc(C)cc3)c3ccccc23)CC1	27%	5%	nt	1%	?
Cc1cc(C)cc(NC(=S)Nc2cccc3cnccc23)c1	13µM*	-4%	5%	?	?
O=[N+]([O-])c1ccc(C=NN2CCNC2=S)o1	nt	18µM*	nt	nt	21µM*
CCNc1nc(N2CCCC2)nc(N2CCCC2)n1	-27%	?	-3%	-9%	?
Cc1cccc(N/N=C(\C#N)S(=O)(=O)C(C)(C)C)c1	25%	4%	5%	-9%	?
CCOC(=O)N1CCN(C(=O)C[C@@H]2C[C@@]3(C(=O)OC)CC(C)(C)CC=C3N(Cc3ccc4c(c3)OCO4)C2=O)CC1	nt	12µM*	nt	nt	18µM*
CC(=O)N(C)c1ccc(/C=C2\C=Cc3ccccc32)cc1	nt	6.3µM*	nt	nt	7.1µM*
CC(C)c1ccc(NC(=O)C2(C)Cc3c(-c4ccc5c(c4)OCO5)ccnc3O2)cc1 (configuration not stated)	nt	23µM*	nt	nt	?
CS(=O)(=O)N(Cc1ccccc1)c1ccc(C(=O)NCCSc2ccccn2)cc1	13%	-17%	-3%	-8%	-11%
CCn1c(=N)n(CCOc2ccc(Br)cc2)c2ccccc21	nt	5.8µM*	2%	nt	5.2µM*
O=C(NNc1ccc(O)cc1)c1ccc(Br)cc1	-44%	21µM*	6%	3%	12µM*
Cn1c(N2CCN(C(=O)Nc3ccc(C(F)(F)F)cc3)CC2)nc2ccccc21	10%	18µM*	1%	-26%	21µM*
CC(C)c1ccc(CNn2cnnc2)cc1	8%	-4%	nt	-1%	?
O=C(c1nnc(-c2ccccc2)o1)C1CC1	?	3%	0%	-3%	-1%
Cc1cc2c(N)cccc2nn1	13µM*	-24%	-12%	-23%	4%
O=C(N/N=C\c1ccncc1)c1ccccc1O	11µM*	24%	-3%	?	-4%
CCc1ccc(Nc2cc(C)nc3nc(Cc4ccc(Cl)cc4)nn23)cc1	nt	16µM*	2%	nt	9.2µM*
CC(C)CC1Nc2ccc(C(=O)NCCCOC(C)C)cc2NC1=O (configuration not stated)	nt	-22%	-1%	nt	-2%
Cc1cc2nnc(SCC(=O)NCc3ccco3)n2c2ccccc12	nt	4.6µM*	nt	nt	4.6µM*
